Tests used:
Assay type in all cases: functional
[1] = molecular target: Solute carrier family 2, facilitated glucose transporter member 1 (Homo sapiens) (UniProt P11166); assay: ST_JUDE_LEISH: Cytotoxicity at 2uM final concentration against transgenic Leishmania Mexicana promastigotes LmGLUT1 that are glucose transport deficient and complemented with the human glucose transporter GLUT1. Activity is measured by DNA content using SYBR green in vitro
[2] = molecular target: Hexose transporter 1 (Plasmodium falciparum) (UniProt O97467); assay: ST_JUDE_LEISH: Cytotoxicity at 2uM final concentration against transgenic Leishmania Mexicana promastigotes LmPfHT that are glucose transport deficient and complemented with the Plasmodium falciparum hexose transporter. Activity is measured by DNA content using SYBR green in vitro
[3] = molecular target: Glucose transporter (Leishmania mexicana) (UniProt O61059); assay: ST_JUDE_LEISH: Cytotoxicity at 2uM final concentration against transgenic Leishmania Mexicana promastigotes LmGT2 that are glucose transport deficient and complemented with the L. Mexicana glucose transporter 2. Activity is measured by DNA content using SYBR green in vitro

Sequence of Solute carrier family 2, facilitated glucose transporter member 1 (Homo sapiens) (P11166 whole entry): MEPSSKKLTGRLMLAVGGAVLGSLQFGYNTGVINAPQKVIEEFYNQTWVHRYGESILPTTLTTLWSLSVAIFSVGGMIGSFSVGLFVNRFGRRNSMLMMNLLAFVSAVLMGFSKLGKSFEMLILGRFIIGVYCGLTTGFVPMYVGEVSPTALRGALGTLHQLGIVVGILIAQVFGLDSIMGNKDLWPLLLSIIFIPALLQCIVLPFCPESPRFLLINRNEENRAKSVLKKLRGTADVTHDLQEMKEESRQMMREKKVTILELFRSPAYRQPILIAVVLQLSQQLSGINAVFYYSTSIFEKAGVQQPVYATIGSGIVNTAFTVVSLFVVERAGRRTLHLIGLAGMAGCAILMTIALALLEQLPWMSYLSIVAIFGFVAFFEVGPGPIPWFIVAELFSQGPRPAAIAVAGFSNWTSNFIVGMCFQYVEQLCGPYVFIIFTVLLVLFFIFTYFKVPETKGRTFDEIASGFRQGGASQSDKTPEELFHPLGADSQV

| SMILES | inhibition [1] [%] | inhibition [2] [%] | inhibition [3] [%] |
| --- | --- | --- | --- |
| CC(C)COc1cc(C(=O)Nc2cnc3ccccc3c2)ccc1[N+](=O)[O-] | 11.9 | 10.8 | 10.9 |
| CC(=O)N(C)c1cccc(C(=O)Nc2cccc(-c3ccc(-c4nc5cc(C(F)(F)F)ccc5[nH]4)cc3)c2)c1 | 4.32 | 4.03 | 4.63 |
| Cc1[nH]c(C)c(-c2ccc(OCc3ccc(OC(F)(F)F)cc3)nc2)c(=O)c1Br | 8.89 | 13.8 | 3.44 |
| Cc1ccc(OC2CCN(c3ccc(C(=O)NC4CC4)cn3)CC2)cc1 | 0.24 | 2.06 | 1.55 |
| CCOC(=O)c1ccc(NC(=O)Nc2ccc(-c3cccc(-c4nc5cccc(C)c5[nH]4)c3)cc2)cc1 | -0.01 | -0.4 | -0.76 |
| Nc1ncc(-c2ccccc2)cc1/C=C/c1cccnc1 | 0.64 | -2.47 | 0.23 |
| Cc1cc(Cl)c(S(=O)(=O)NC2CCCC2)cc1OCC(=O)NC1CCCCC1 | 3.49 | 2.41 | 3.8 |
| N#Cc1ccc(N(CCOc2ccc(Cl)c(Cl)c2)Cc2ccccc2C(F)(F)F)cc1C(F)(F)F | 2.54 | -0.11 | 0.26 |
| Fc1ccc2[nH]c(-c3cccc(-c4cccc(CNCc5cnn(-c6ccccc6)n5)c4)c3)nc2c1 | 6.56 | 8.75 | 7.46 |
| O=C(Nc1ccc(F)c(F)c1)c1ccc(CN2CCCN(Cc3cccc(O)c3)CC2)cc1 | 3.12 | 2.77 | 3.84 |
| CC1(C)NC(N)=NC(=N)N1OCCCOc1ccc([N+](=O)[O-])cc1 | 0.81 | 0.61 | 0.11 |
| COc1ccc(Cc2c(C)nc3nc(N)nc(N)c3c2C)cc1OC | 13.6 | 15 | 12.1 |
| Cn1cncc1C(=O)Nc1ccc(-c2cccc(-c3nc4cc(F)ccc4[nH]3)c2)cc1 | 3.54 | 3.21 | 4.7 |
| N=C(N)NC(=O)Nc1cc(F)c(Cl)c(Cl)c1 | 12.8 | 10.5 | 6.35 |
| CS(=O)(=O)c1ccc(CCNCc2ccc(-c3ccc(CN(C(=O)C4CC(=O)c5ccccc54)C4Cc5ccccc5C4)cc3)nc2)cc1 (stereo not drawn) | 1.52 | -0.58 | -0.89 |
| COc1cc(Cc2cnc(N)nc2N)cc(OC(C)C)c1OC | -0.55 | 0.72 | -0.54 |
| C=C[C@H]1CN(CCCCCCC)CC[C@H]1CCN(C)c1ccnc2ccc(OC)cc12 | 1.17 | 2.44 | 2.13 |
| CCNc1cc(C(=O)N[C@@H](Cc2ccccc2)[C@H](O)CNC23CCC(CC2)C3)cc(N2CCCCS2(=O)=O)c1 | 0.79 | -1.58 | 3.19 |

| SMILES | inhibition [1] [%] | inhibition [2] [%] | inhibition [3] [%] |
| --- | --- | --- | --- |
| CCOc1ccc(C(=O)Nc2cc3c(c(C(F)(F)F)c2)CCNC3)cc1Cl | 7.38 | 4.16 | 5.38 |
| Cc1cc(NC2CCN(CC3CCCCC3)C2)nc(Nc2ccc(Br)cc2)n1 (stereo not drawn) | -0.39 | 2.78 | 0.66 |
| CCCN(Cc1nnc(-c2cccs2)o1)C(=O)CSc1nnnn1-c1cc(C)cc(C)c1 | 4.84 | 5.88 | 2.71 |
| Cc1[nH]c2ccccc2c1CC1CCN(CC2CCN(C(=O)/C=C/c3ccc(Cl)c(Cl)c3)CC2)CC1 | 0.92 | 1.33 | 1.79 |
| Cn1cccc1C(=O)Nc1cccc(-c2nn3ccccc3c2-c2ccnc(Nc3ccc4c(c3)OCCO4)n2)c1 | 4.74 | 9.05 | -1.17 |
| Cc1cccc2nc(-c3cccc(-c4ccc(NC(=O)Cc5ccon5)cc4)c3)[nH]c12 | 14.2 | 12.3 | 10.8 |
| COc1cc2c(cc1OC)CC(NCCCCCCNCCc1ccc(Cl)cc1)CC2 (stereo not drawn) | 0.92 | -1.16 | 0.76 |
| FC(F)(F)c1ccc2[nH]ccc(=NN=CC=Cc3ccccc3)c2c1 | 0.22 | 0.25 | 4.34 |
| Cn1cnc(CCNC(=O)c2ccc(-c3ccc(-c4nc5cc(F)ccc5[nH]4)cc3)cc2)c1 | 5.05 | 5.92 | 4.84 |
| CCOc1cc(C(=O)Nc2ccc3nc(N4CCN(C)CC4)cc(C)c3c2)cc(OCC)c1OCC | 3.11 | 3.76 | 1.63 |
| CC(=O)N(C)c1cccc(C(=O)Nc2cccc(-c3cccc(-c4nc5cc(C(F)(F)F)ccc5[nH]4)c3)c2)c1 | 12.3 | 12 | 5.52 |
| Cc1ccc(F)c(OCC2CCN(c3ccc(C(=O)NC4CC4)cn3)CC2)c1 | 3.7 | 2.89 | -1.65 |
| Cc1c(Cc2ccc(C(C)C)cc2)cnc2nc(N)nc(N)c12 | 1.34 | 0.5 | 1.42 |
| COC(=O)c1cccc(CNCc2ccc(-c3ccc(-c4nc5cc(F)ccc5[nH]4)cc3)cc2)c1 | 13 | 6.26 | 4.98 |
| COc1ccc2nc(/N=C3\NC(c4ccccn4)(c4ccccn4)C(=O)N3C)[nH]c2c1 | 11.7 | 11.1 | 9.86 |
| Cc1cc(NCCc2ccccc2)nc(NC(=N)Nc2cccc(F)c2)n1 | 2.17 | 3.28 | -0.09 |
| COc1ccc(Nc2nc(NC3CCCC3)cc(-c3ccc(OC)cc3)n2)cc1 | -0.76 | 0.56 | -0.75 |
| OC1(Cc2ccccc2)CCN(Cc2cccc(-c3c[nH]c4nc(NC5CCCC5)ncc34)c2)CC1 | 9.83 | 8.36 | 6.99 |
